Measured values: PubChem BioAssay (NCATS)
Results filed as inconclusive are left out. Where a call stands in place of a potency, no number is given. Activity calls are given as the source filed them. Calls follow the shape of the dose curve; as a rule, active = well fitted activation curve with a large enough effect; inconclusive = small, poorly fitted or top-dose-only effect; inactive = no such curve, though single readings can be large or run the other way.

experiment: Validation screen for small molecules that induce genotoxicity in human embryonic kidney (HEK293T) cells expressing luciferase-tagged ELG1 (AID 493106); conditions: luminescence; series mostly up to 46.1 µM
Description: NIH Molecular Libraries Probe Production Network [MLPCN]
NIH Chemical Genomics Center [NCGC]
Assay Provider: Kyungjae Myung, NHGRI, NIH
Keywords: MLPCN, qHTS, NCGC, genotoxicity, cancer
Cancer cells divide rapidly compared to normal cells in the body. During cell division, cancer cells need to duplicate their genome by DNA replication. The failure of genome duplication leads to cancer cells' death. Therefore, inhibitors of DNA replication could specifically kill cancer cells. Based on this concept, many chemotherapeutic agents were developed and have been used to treat cancer patients. However, there are a limited number of agents available in the clinical setting, and some of those that do exist have low efficacy and severe side effects. Therefore, if we can find the compounds that effectively block DNA replication either by directly damaging DNA or by inhibiting other cellular mechanisms, the options for cancer treatment will be broadened. With this in mind, we developed a quantitative high-throughput ELG1-luciferase reporter gene assay. Since the level of human ELG1 protein is enhanced in response to genetic stresses, increases in luciferase activity can be used to identify compounds that cause genetic stress.
For genotoxicity screening, 2,000 cells in 5 uL/well were dispensed into white, solid-bottom 1536-well plates using a solenoid-based dispenser. Following transfer of 23 nL compound or DMSO vehicle by a pin tool, the plates were incubated 16 hr at 37 °C and 5% CO2. 5 ul ONE-Glo (Promega) was then added to each plate and following a 30 min incubation at room temperature, luciferase activity was quantified on a ViewLux CCD-based plate reader.
Potency is read from the fitted curve at half-maximal effect.

Row | Compound | Potency
1 | COc1cc(C(=O)OCCCN2CCCN(CCCOC(=O)c3cc(OC)c(OC)c(OC)c3)CC2)cc(OC)c1OC | 16.4 µM (active)
2 | CCN(CC)CCOCCOC(=O)C1(c2ccccc2)CCCC1 | inactive
3 | CCCCCN(CCCCC)C(=O)C(CCC(=O)O)NC(=O)c1ccc(Cl)c(Cl)c1 (stereo not given) | inactive
4 | OCCN1CCN(CCCN2c3ccccc3C=Cc3ccccc32)CC1 | inactive
5 | CC(=O)OC(C)C[N+](C)(C)C (stereo not given) | inactive
6 | NC(=O)N1c2ccccc2C=Cc2ccccc21 | inactive
7 | CC(=O)Oc1cc(C(C)C)c(OCCN(C)C)cc1C | inactive
8 | CCN(CC)CCNC(=O)c1ccc(NC(C)=O)cc1 | inactive
9 | O=C(O)CN(CCN(CC(=O)O)CC(=O)O)CCN(CC(=O)O)CC(=O)O | inactive
10 | COC(=O)[C@@H](N)Cc1ccc(O)c(O)c1 | inactive
11 | NC(N)=NC(=O)Cc1c(Cl)cccc1Cl | inactive
12 | Fc1ccc(C(c2ccc(F)cc2)N2CCN(C/C=C/c3ccccc3)CC2)cc1 | inactive
13 | CCc1c(C)[nH]c2c1C(=O)C(CN1CCOCC1)CC2 (stereo not given) | inactive
14 | Cc1ccc(S(=O)(=O)NC(=O)NN2CCCCCC2)cc1 | inactive
15 | CCO/C([O-])=N/c1c[n+](N2CCOCC2)no1 | inactive
16 | CCCN(CCC)C(=O)C(CCC(=O)O)NC(=O)c1ccccc1 (stereo not given) | inactive
17 | CC[N+](C)(C)c1cccc(O)c1 | inactive
18 | O=C(O)CN(CCOCCOCCN(CC(=O)O)CC(=O)O)CC(=O)O | inactive
19 | NCCCNCCSP(=O)(O)O | inactive
20 | CC(N=C(NC#N)Nc1ccncc1)C(C)(C)C (stereo not given) | inactive

Row | Compound | Potency
21 | c1ccc2c(c1)CCCC2C1=NCCN1 (stereo not given) | inactive
22 | CCN(CC)CCCN(c1ccccc1)C1Cc2ccccc2C1 | inactive
23 | C[N+](C)(C)CCOC(N)=O | inactive
24 | C[C@]12C=CC(=O)C=C1CC[C@H]1[C@@H]3C[C@@H](O)[C@](O)(C(=O)CO)[C@@]3(C)C[C@H](O)[C@@]12F | inactive
25 | Cc1cc(C)c(/C=C2\C(=O)Nc3ccccc32)[nH]1 | inactive
26 | c1cnc(N2CCN(Cc3ccc4c(c3)OCO4)CC2)nc1 | inactive
27 | CN1CCN(C2=Nc3ccccc3Oc3ccc(Cl)cc32)CC1 | inactive
28 | O=C(O)CP(=O)(O)O | inactive
29 | NC(=O)c1cn(Cc2c(F)cccc2F)nn1 | inactive
30 | CCCCCCCC/C=C\CCCCCCCC(=O)NCc1ccc(O)c(OC)c1 | inactive
31 | CCC(=O)c1ccc2c(c1)N(CCCN(C)C)c1ccccc1S2 | inactive
32 | N[C@@H](COP(=O)(O)O)C(=O)O | inactive
33 | OC(CCN1CCCCC1)(c1ccccc1)C1CCCCC1 (stereo not given) | inactive
34 | C#CCN(C)CCCOc1ccc(Cl)cc1Cl | inactive
35 | CCn1ccnc1CC1COc2ccccc2O1 (stereo not given) | inactive
36 | Cc1ccc(/C(=C\CN2CCCC2)c2ccccn2)cc1 | inactive
37 | O=C(CCCN1CCC(O)(c2cccc(C(F)(F)F)c2)CC1)c1ccc(F)cc1 | inactive
38 | CCOC(=O)c1cnc2c(cnn2CC)c1NN=C(C)C | inactive
39 | CCN(CC)CCNC(=O)c1cc(S(C)(=O)=O)ccc1OC | inactive
40 | CCCN(CCC)CCc1cccc2c1CC(=O)N2 | inactive
